Compounds without any hit were thinned out: in the full panel of roughly 79,000, 15% have a hit. Active and inactive are the calls of the source. Cut-off read from the data, not from the text of the source: active = growth inhibition above about 70%; inactive = the rest.
How the values were obtained:
[1] = NCI Yeast Anticancer Drug Screen. Data for the rad52 strain (AID 147);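 note: 0% = growth of vehicle-treated control cultures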; settings: S. cerevisiae rad52 mutant growth inhibition, hits give high values
Procedure, shortened: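 Inhibition of yeast growth, referenced to vehicle controls, was the measured output for a strain with defective DNA damage repair.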

[2] = NCI Yeast Anticancer Drug Screen. Data for the wt1 strain (AID 149);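 note: 0% = growth of vehicle-treated wt1 cultures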; settings: S. cerevisiae wt1 strain (SPY 50644) growth inhibition, hits give high values
Procedure, shortened: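 Yeast wt1 strain exposed to compounds; growth inhibition measured relative to vehicle-treated controls.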

[3] = NCI Yeast Anticancer Drug Screen. Data for the rad50EPP+ strain (AID 151);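 note: 0% = growth of vehicle-treated control cultures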; settings: S. cerevisiae rad50 mutant strain, hits give high values
Procedure, shortened: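 Genetically defined yeast (rad50EPP+, DNA damage repair alteration) is grown with compound, and inhibition of growth is expressed relative to vehicle-treated controls.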

[4] = NCI Yeast Anticancer Drug Screen. Data for the mgt1 strain (AID 153); settings: S. cerevisiae mgt1 mutant growth inhibition, hits give high values
Procedure, shortened: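 In the mgt1 strain, test compounds were added and growth inhibition was determined relative to vehicle-treated controls.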

[5] = NCI Yeast Anticancer Drug Screen. Data for the rad50 strain (AID 155);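 note: 0% = growth of vehicle-only cultures of the same strain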; settings: S. cerevisiae rad50 strain growth inhibition, hits give high values
Procedure, shortened: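 Yeast carrying a defined DNA repair defect were exposed to test compounds, and growth was compared with vehicle-treated controls to give percent inhibition.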

[6] = NCI Yeast Anticancer Drug Screen. Data for the mec2-1 strain (AID 157); settings: S. cerevisiae mec2-1 strain, hits give high values
Procedure, shortened: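 Each compound was tested on mec2-1 yeast, a strain altered in DNA damage repair or cell cycle control. Growth inhibition is reported relative to vehicle.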

[7] = NCI Yeast Anticancer Drug Screen. Data for the rad14 strain (AID 159);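 note: 0% = growth of vehicle-treated control cultures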; settings: S. cerevisiae rad14 strain growth inhibition, hits give high values
Procedure, shortened: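 Yeast cells carrying a defined DNA-repair defect were exposed to compounds, and growth inhibition was calculated relative to vehicle-treated control cultures.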

[8] = NCI Yeast Anticancer Drug Screen. Data for the sgs1 mgt1 strain (AID 161);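 note: 0% = growth of cultures given vehicle only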; settings: S. cerevisiae sgs1 mgt1 strain, hits give high values
Procedure, shortened: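 Test agents were incubated with a DNA-repair-mutant yeast strain. Growth was then read and compared against vehicle-treated controls.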

[9] = NCI Yeast Anticancer Drug Screen. Data for the CLN2oe strain (AID 163);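 note: 0% = growth of vehicle-only control cultures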; settings: S. cerevisiae CLN2oe strain, hits give high values
Procedure, shortened: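 First, the altered yeast strain was treated with each compound; second, its growth was measured; finally, inhibition was derived by comparison with vehicle controls.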

[10] = NCI Yeast Anticancer Drug Screen. Data for the cln2 rad14 strain (AID 165);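 note: 0% = growth equal to vehicle treated cultures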; settings: S. cerevisiae cln2 rad14 strain, hits give high values
Procedure, shortened: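 Test compounds were added to cln2 rad14 yeast cultures; inhibition of growth was then determined by comparison with vehicle treatment.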

[11] = NCI Yeast Anticancer Drug Screen. Data for the bub3 strain (AID 167); settings: S. cerevisiae bub3 mutant strain, hits give high values
Procedure, shortened: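 Compounds were applied to a genetically altered yeast strain carrying a cell-cycle control defect. Growth inhibition was scored against vehicle-treated controls.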

[12] = NCI Yeast Anticancer Drug Screen. Data for the mlh1 strain (AID 171);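 note: 0% = growth of vehicle-treated control cultures of the same strain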; settings: S. cerevisiae mlh1 strain growth inhibition, hits give high values
Procedure, shortened: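 Inhibition values reflect reduced yeast growth in the presence of compound, referenced to vehicle controls, using a strain chosen for its alteration in DNA repair or cell cycle control.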

[13] = NCI Yeast Anticancer Drug Screen. Data for the sgs1 strain (AID 173);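 note: 0% = growth of vehicle-only control cultures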; settings: S. cerevisiae sgs1 mutant, hits give high values
Procedure, shortened: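 Vehicle-treated cultures served as reference for growth inhibition of a yeast strain altered in DNA damage repair or cell cycle control after compound exposure.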

[14] = NCI Yeast Anticancer Drug Screen. Data for the mlh1 rad18 strain (AID 175); settings: S. cerevisiae mlh1 rad18 strain growth inhibition, hits give high values
Procedure, shortened: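 Inhibition values reflect reduced growth of mutant yeast versus vehicle-treated controls following compound exposure; the mutations affect DNA damage repair.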

[15] = NCI Yeast Anticancer Drug Screen. Data for the rad18 strain (AID 177); settings: S. cerevisiae rad18 mutant growth inhibition, hits give high values
Procedure, shortened: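 Steps: expose repair-mutant yeast to compound; measure growth; express as inhibition relative to vehicle control.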

[16] = at 5.0 µM (retest, dose inferred, filed as 0.5)
[17] = at 50.0 µM (retest, dose inferred, filed as 5.0)

Measured: growth inhibition

O=C(O)c1cc2c(cc1S(=O)(=O)O)C1C(C3C2C2(Cl)C(Cl)=C(Cl)C3(Cl)C2(Cl)Cl)C2(Cl)C(Cl)=C(Cl)C1(Cl)C2(Cl)Cl (stereo not drawn)
inactive: [1]; at 1.2 µM 0% | [1]; at 3.7 µM 3% | [1]; at 11.0 µM 13% | [2]; at 1.2 µM 2% | [2]; at 3.7 µM 0% | [2]; at 11.0 µM 3% | [2]; at 33.0 µM 62% | [3]; at 1.2 µM 3% | [3]; at 3.7 µM -2% | [3]; at 11.0 µM -52% | [3]; at 33.0 µM -84% | [3]; at 100.0 µM 61% | [4]; at 1.2 µM 2% | [4]; at 3.7 µM -1% | [4]; at 11.0 µM 22% | [5]; at 1.2 µM 2% | [5]; at 3.7 µM 1% | [5]; [16] 17% | [5]; at 11.0 µM 9% | [5]; at 33.0 µM 63% | [6]; at 1.2 µM -3% | [6]; at 3.7 µM -2% | [6]; [16] 20% | [6]; at 11.0 µM 0% | [7]; at 1.2 µM 0% | [7]; at 3.7 µM 3% | [7]; at 11.0 µM 24% | [8]; [16] 37% | [9]; at 1.2 µM -4% | [9]; at 3.7 µM -5% | [9]; at 11.0 µM -11% | [9]; at 33.0 µM 51% | [10]; [16] 11% | [11]; at 1.2 µM -3% | [11]; at 3.7 µM -5% | [11]; [16] 2% | [11]; at 11.0 µM -11% | [12]; at 1.2 µM -2% | [12]; at 3.7 µM -2% | [12]; at 11.0 µM 11% | [13]; at 1.2 µM -4% | [13]; at 3.7 µM -1% | [13]; at 11.0 µM 21% | [14]; [16] 67% | [15]; at 1.2 µM -1% | [15]; at 3.7 µM -1% | [15]; at 11.0 µM -8%
active: [1]; at 33.0 µM 78% | [1]; at 100.0 µM 95% | [2]; at 100.0 µM 96% | [4]; at 33.0 µM 92% | [4]; at 100.0 µM 96% | [5]; [17] 96% | [5]; at 50.0 µM 96.2% | [5]; at 100.0 µM 90% | [6]; at 33.0 µM 85% | [6]; [17] 96% | [6]; at 50.0 µM 95.4% | [6]; at 100.0 µM 96% | [7]; at 33.0 µM 84% | [7]; at 100.0 µM 96% | [8]; [17] 97% | [8]; at 50.0 µM 94.4% | [9]; at 100.0 µM 88% | [10]; [17] 97% | [10]; at 50.0 µM 93.7% | [11]; at 33.0 µM 74% | [11]; [17] 98% | [11]; at 50.0 µM 94.8% | [11]; at 100.0 µM 94% | [12]; at 33.0 µM 95% | [12]; at 100.0 µM 97% | [13]; at 33.0 µM 92% | [13]; at 100.0 µM 96% | [14]; [17] 98% | [14]; at 50.0 µM 96.3% | [15]; at 33.0 µM 82% | [15]; at 100.0 µM 95%
